Assay [1] is described as follows: inhibitors of TNFa-induced NFkB p65 translocation, primary screen, imaging, HUVEC, MLSMR starter and 10KST1 sets (AID 438;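 active = inhibition above 20% together with a positive visual image hit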;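 note: compound added about 3h40 before a 20 min TNFalpha stimulation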;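 for inhibition: signal is the nuclear over cytoplasmic p65 intensity ratio per well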). The settings on record: HUVEC TNFa-induced p65 nuclear translocation; cell count: measured here: nuclei count (cytotoxicity indicator), at 2.08 µM; inhibition: at 2 µM, stronger effect = higher value, 0% TNFa-plus-vehicle, 100% no-TNFa wells.
A short description of assay [2]: inhibitors of mutant huntingtin aggregation, primary screen, imaging, exon1htt(103Q)mCFP cells, high-content imaging (AID 483;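 active = visual image review flags a hit and inhibition of aggregation exceeds 20%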;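 note: compound exposure lasted 3 days before fixation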;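 for nuclei count: percent of the per-plate median nuclei count of sample wells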). The settings on record: exon1htt(103Q)mCFP cell line, aggregate imaging, at 2 µM; inhibition of aggregation: stronger effect = higher value; nuclei count: measured here: cell count, toxicity.
The nature of assay [3]: inhibitors of E-selectin induction by TNFa, primary screen, imaging, HUVEC, immunofluorescence, MLSMR starter and 10KST1 sets (AID 487).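 For inhibition: signal is fraction of cell area covered by stained E-selectin grains.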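 For nuclei count: 100% = median nuclei count of all wells on the same plate.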 The settings on record: HUVEC TNFalpha-induced E-selectin immunofluorescence imaging, at 2 µM; inhibition: stronger effect = higher value; nuclei count: measured here: cell number, toxicity.
Assay [4] has as its target Voltage-gated potassium channel subunit beta-2 (Rattus norvegicus) (UniProt P62483). Description: KvBeta enzyme negative modulators, primary screen, biochemical, NADPH fluorescence (AID 622;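 active = fluorescence slope higher than the sample average by over 3 SD, cut at about -0.22 in these data, passing the limit was not always enough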;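 note: slope of raw intensity against log time taken from 70 to 1610 s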). The settings on record: recombinant KvBeta, 4-cyanobenzaldehyde reduction, at 10 µM, stronger effect = higher value.
The target is the same in assay [5]. Put plainly: KvBeta positive modulators, primary screen, biochemical, NADPH fluorescence (AID 623;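 active = NADPH fluorescence slope more negative than the mean of all samples by about 3 SD, 99.7% confidence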;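 note: fluorescence intensity change per second fitted from 20 to 320 s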). Conditions: Recombinant KvBeta, NADPH fluorescence decrease slope, 10 min; at 10 µM; stronger effect = lower value.
Assay [6] deals with Alpha-2C adrenergic receptor (Homo sapiens) (UniProt P18825). Description: modulators of alpha2C/GIRK thallium flux, primary screen, cell-based, HEK293 alpha2C/GIRK1/2 (AID 624;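 active = fluorescence slope after compound addition differing from the mean of all screened samples at 99.7% confidence, in either direction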;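 note: slope of fluorescence ratio to pre-addition baseline per second over 15 to 24 s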). Conditions: thallium flux BTC fluorescence, at 10 µM, actives lie on both sides.
A short description of assay [7]: inhibitors of Sendai virus-induced IRF3 signaling, primary screen, TLR/RLR signaling modifier project, cell-based, Sendai virus stimulus, luciferase, 10K MLSCN set (AID 602276;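 active = inhibition at or above 50% at 10 µM; inactive = inhibition below 50%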;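 note: firefly luciferase from ISG56 promoter only with Renilla not read in this screen; 0% = Sendai virus plus DMSO and 100% = medium plus DMSO without virus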). The settings on record: HEK293 RL24 IRF3 luciferase reporter, at 10 µM, stronger effect = higher value.
Assay [8] can be described thus: inhibitors of poly I:C-induced TLR3 signaling, primary screen, cell-based, poly I:C stimulus, luciferase, 10K MLSCN set (AID 602277;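 active = inhibition of the reporter signal at or above 50%; inactive = inhibition below 50%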). Conditions: HEK293-TLR3 RL24 IRF3 luciferase reporter, at 10 µM, stronger effect = higher value. On the technique in general: A reporter such as luciferase makes a cellular process visible.

Active and inactive are the calls of the source.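 Rule for the calls, unless noted: active = visually confirmed hit in the image check and inhibition above 20%; inconclusive = visually confirmed hit but inhibition not above 20%; inactive = no visual hit in the image check.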

Usually inhibition stands for the relative decrease from the control value, in per cent.

Sequence of Alpha-2C adrenergic receptor (Homo sapiens) (P18825 whole entry, looked up): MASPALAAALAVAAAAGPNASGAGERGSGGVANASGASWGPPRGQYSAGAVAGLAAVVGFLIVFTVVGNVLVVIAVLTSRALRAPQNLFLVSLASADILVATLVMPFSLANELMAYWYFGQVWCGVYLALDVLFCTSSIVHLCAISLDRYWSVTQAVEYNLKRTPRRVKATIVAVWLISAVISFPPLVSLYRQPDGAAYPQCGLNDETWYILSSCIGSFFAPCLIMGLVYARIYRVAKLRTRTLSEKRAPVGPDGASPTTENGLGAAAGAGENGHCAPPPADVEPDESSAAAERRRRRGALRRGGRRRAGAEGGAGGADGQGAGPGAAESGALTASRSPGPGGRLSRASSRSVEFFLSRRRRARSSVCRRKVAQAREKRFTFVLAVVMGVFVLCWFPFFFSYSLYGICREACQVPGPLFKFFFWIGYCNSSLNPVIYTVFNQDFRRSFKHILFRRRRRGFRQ
Sequence of Voltage-gated potassium channel subunit beta-2 (Rattus norvegicus) (P62483 whole entry, looked up): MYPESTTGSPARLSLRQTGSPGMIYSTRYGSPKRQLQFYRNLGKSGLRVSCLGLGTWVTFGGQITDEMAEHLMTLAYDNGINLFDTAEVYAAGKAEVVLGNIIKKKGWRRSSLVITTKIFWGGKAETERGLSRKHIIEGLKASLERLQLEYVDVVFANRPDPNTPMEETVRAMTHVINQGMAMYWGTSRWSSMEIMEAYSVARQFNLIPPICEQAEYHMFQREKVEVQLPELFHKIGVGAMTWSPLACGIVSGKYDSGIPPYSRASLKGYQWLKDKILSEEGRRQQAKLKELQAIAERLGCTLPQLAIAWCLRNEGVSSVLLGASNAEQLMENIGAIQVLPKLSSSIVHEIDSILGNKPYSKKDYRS

Take `O=C(NC1CCCCC1)C(c1ccc(Cl)cc1)N(C(=O)c1cnccn1)c1ccc2c(c1)OCO2` (centres undefined): in assay [1], the cell count came to 694. Further, the inhibition in assay [1] was 3.4% (inactive); in assay [3] it was -87% (inactive); in assay [7] it was 11.2% (inactive); in assay [8] it was 7.2% (inactive). In addition, in assay [2], the inhibition of aggregation was 21.6% (inactive). For the same compound, the nuclei count in assay [2] was 93.8%; in assay [3], 110%. Also, the fluorescence slope in assay [4] is -0.392 (inactive). In addition, the NADPH fluorescence slope in assay [5] is -3.7e-05 (inactive). Further, the slope in assay [6] is 0.00597 (inactive).

Consider `CCCOc1ccccc1NC(=O)c1ccc(N)cc1`, for which the cell count in assay [1] amounted to 428. The inhibition in assay [1] is 7% (inactive); in assay [3], -137% (inactive); in assay [7], 11.3% (inactive); in assay [8] it was 18.2% (inactive). In assay [2], the inhibition of aggregation is 6.7% (inactive). The values for the nuclei count in assay [2] and in assay [3] were 106% and 114%, respectively. Moreover, the fluorescence slope in assay [4] was -0.396 (inactive). Besides, the NADPH fluorescence slope in assay [5] was -4.2e-05 (inactive). The slope in assay [6] was 0.00363 (inactive).

As to `CC(=O)Nc1sc2c(c1C#N)CCCCC2`, the cell count in assay [1] stood at 349. Besides, the inhibition is 0.8% (inactive) in assay [1], -76.6% (inactive) in assay [3], -1.89% (inactive) in assay [7] and -4.1% (inactive) in assay [8]. The inhibition of aggregation in assay [2] was 12.1% (inactive). For the same compound, the nuclei count in assay [2] was 78.3%; in assay [3], 115%. For the same compound, the fluorescence slope in assay [4] was -0.396 (inactive). In addition, the NADPH fluorescence slope in assay [5] was -5.5e-05 (inactive). Moreover, the slope in assay [6] is 0.00723 (inactive).

Turning to `CC(=O)NC1CC2CCCC(C1)N2CC(=O)Nc1ccccc1` (centres undefined), the cell count in assay [1] came to 302. Also, the inhibition in assay [1] is 9.6% (inactive); in assay [3] it was 26.1% (inactive); in assay [7], -13.6% (inactive); in assay [8], -5.22% (inactive). Moreover, in assay [2], the inhibition of aggregation was 3.9% (inactive). In addition, the nuclei count in assay [2] worked out at 89.5%; in assay [3], 93.9%. For the same compound, in assay [4], the fluorescence slope is -0.565 (inactive). The NADPH fluorescence slope in assay [5] is -2.4e-05 (inactive). The slope in assay [6] was 0.00646 (inactive).

`CCC(C)(C)NC(=O)CN(C(=O)c1snc(C(N)=O)c1N)c1ccc2c(c1)OCO2`: the cell count in assay [1] came out at 688. The inhibition was -7.3% (inactive) in assay [1], -39.8% (inactive) in assay [3], 13.1% (inactive) in assay [7] and 14.6% (inactive) in assay [8]. Also, the inhibition of aggregation in assay [2] was 0.7% (inactive). For the same compound, the nuclei count in assay [2] is 103%; in assay [3], 120%. For the same compound, the fluorescence slope in assay [4] was -0.517 (inactive). Also, in assay [5], the NADPH fluorescence slope is 3.3e-05 (inactive). Further, the slope in assay [6] was 0.00589 (inactive).

As for `CCOC(=O)c1[nH]c(C)c(C(=O)Nc2ccccc2C)c1C`, the cell count in assay [1] amounted to 619. Further, the inhibition in assay [1] is 12.1% (inactive); in assay [3] it was -15.2% (inactive); in assay [7], 27.7% (inactive); in assay [8] it was 11.1% (inactive). Further, the inhibition of aggregation in assay [2] is -101% (inactive). Besides, the nuclei count in assay [2] turned out to be 7.1%; in assay [3], 94.8%. The fluorescence slope in assay [4] is -0.603 (inactive). In assay [5], the NADPH fluorescence slope is -5.4e-05 (inactive). The slope in assay [6] is 0.00703 (inactive).

For `O=C(Nc1ccc(F)cc1)N(Cc1ccco1)Cc1cc2cc3c(cc2[nH]c1=O)OCO3`, the cell count in assay [1] worked out at 473. In addition, the inhibition was 4.5% (inactive) in assay [1], 15.9% (inactive) in assay [3], -8.59% (inactive) in assay [7] and -15.6% (inactive) in assay [8]. Also, in assay [2], the inhibition of aggregation was 6.1% (inactive). For the same compound, the nuclei count in assay [2] came out at 96.6%; in assay [3] it was 102%. The fluorescence slope in assay [4] was -0.418 (inactive). Also, the NADPH fluorescence slope in assay [5] is -2e-05 (inactive). Besides, the slope in assay [6] is 0.0056 (inactive).

Regarding `CCc1ccccc1NC(=O)C(CC)Sc1nc2cc3c(cc2c(=O)n1Cc1ccco1)OCO3` (centres undefined), the cell count in assay [1] was 486. The inhibition in assay [1] is 9.8% (inactive); in assay [3], -3.3% (inactive); in assay [7] it was 16.3% (inactive); in assay [8], 22.3% (inactive). In addition, the inhibition of aggregation in assay [2] was -21.1% (inactive). Also, the nuclei count in assay [2] came to 115%; in assay [3] it was 105%. Besides, the fluorescence slope in assay [4] was -0.494 (inactive). The NADPH fluorescence slope in assay [5] is -1.8e-05 (inactive). Moreover, in assay [6], the slope is 0.00667 (inactive).

Consider `Cc1nc(-c2cccc(-c3noc(C)n3)c2)no1`, for which, in assay [1], the cell count came out at 341. The inhibition in assay [1] is 2.2% (inactive); in assay [3], 11.4% (inactive); in assay [7], -12.8% (inactive); in assay [8], -3.56% (inactive). Besides, the inhibition of aggregation in assay [2] was -8.5% (inactive). Moreover, the nuclei count came out at 105% in assay [2] and 108% in assay [3]. For the same compound, the fluorescence slope in assay [4] was -0.473 (inactive). Moreover, in assay [5], the NADPH fluorescence slope was -4.9e-05 (inactive). Moreover, the slope in assay [6] was 0.00665 (inactive).

As for `CCC(C)NC(=O)CS(=O)(=O)Cc1nc(-c2cccc(OC)c2)oc1C` (centres undefined), the cell count in assay [1] came to 638. The inhibition in assay [1] was -1.3% (inactive); in assay [3], -44.8% (inactive); in assay [7] it was 9.35% (inactive); in assay [8] it was 4.33% (inactive). Further, the inhibition of aggregation in assay [2] was -7.7% (inactive). Further, the nuclei count in assay [2] turned out to be 99.2%; in assay [3], 107%. In assay [4], the fluorescence slope was -0.523 (inactive). In assay [5], the NADPH fluorescence slope was 2.7e-05 (inactive). In assay [6], the slope is 0.00702 (inactive).

Turning to `NC(=O)C1CCN(C(=O)c2cc3n(n2)C(C(F)(F)F)CC(c2ccco2)N3)CC1` (centres undefined), in assay [1], the cell count is 537. Moreover, the inhibition in assay [1] was -5.4% (inactive); in assay [3], -83.5% (inactive); in assay [7], 18.6% (inactive); in assay [8], 24.2% (inactive). The inhibition of aggregation in assay [2] was 2.5% (inactive). The values for the nuclei count in assay [2] and in assay [3] were 93.4% and 100%, respectively. Further, in assay [4], the fluorescence slope was -0.543 (inactive). Further, the NADPH fluorescence slope in assay [5] is 1.2e-05 (inactive). Also, the slope in assay [6] was 0.00594 (inactive).

In the case of `Cc1ccc(Nc2cc(-n3nc(C)cc3C)ncn2)cc1`, the cell count in assay [1] was 378. Also, the inhibition in assay [1] was 5.2% (inactive); in assay [3], -14.1% (inactive); in assay [7], -0.371% (inactive); in assay [8], -15.8% (inactive). Also, the inhibition of aggregation in assay [2] was -9.7% (inactive). The nuclei count in assay [2] is 99.7%; in assay [3], 101%. In assay [4], the fluorescence slope was -0.442 (inactive). Besides, the NADPH fluorescence slope in assay [5] was -3.4e-05 (inactive). Also, the slope in assay [6] is 0.00717 (inactive).

Consider `CCCCOC(=O)c1cccc(NC(=O)CC)c1`, for which the cell count in assay [1] is 667. The inhibition in assay [1] is -22.3% (inactive); in assay [3], 16.4% (inactive); in assay [7] it was -34.7% (inactive); in assay [8], -123% (inactive). The inhibition of aggregation in assay [2] was -8.8% (inactive). Further, the figures for the nuclei count in assay [2] and in assay [3] were 97.1% and 110%, respectively. Also, the fluorescence slope in assay [4] is -0.557 (inactive). In assay [5], the NADPH fluorescence slope was 4e-05 (inactive). Also, in assay [6], the slope was 0.00523 (inactive).

Turning to `CCOCC(=O)Nc1ccc(S(=O)(=O)N2CCOCC2)cc1`, the cell count in assay [1] is 283. The inhibition was -3.2% (inactive) in assay [1], -6.7% (inactive) in assay [3], 12% (inactive) in assay [7] and 19.7% (inactive) in assay [8]. Besides, the inhibition of aggregation in assay [2] is 16.5% (inactive). In addition, the nuclei count in assay [2] was found to be 89.1%; in assay [3], 73.9%. Also, the fluorescence slope in assay [4] was -0.418 (inactive). The NADPH fluorescence slope in assay [5] is 5.9e-06 (inactive). Also, the slope in assay [6] is 0.00604 (inactive).
